Measurements: the supplement of paper PMC6089552
The whole screen tested about 3,200 compounds, of which about 300 (9.4%) showed activity. The full list was thinned out, with actives kept by preference.

Test system: A673/TR/shEF
Test: cell viability (LOESS-normalised, relative to median of negative controls) (log2 ratio); higher = more viable cells (less compound effect), active = hit call of the paper (over 3 MAD below the median)
Details: treatment time: 72 h
In short: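 For three days, A673/TR/shEF Ewing sarcoma cells in 384-well plates (1,500 per well) were treated with library compounds at two or more concentrations or with DMSO controls, after doxycycline had been added or withheld 24 h beforehand to induce EWS-FLI1 shRNA knockdown. Viability was read by CellTiter-Glo luminescence on an Envision reader. The data were LOESS-corrected per plate, divided by the median of negative controls and log2-transformed.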

[1] = 0.25 µM, library screen: screen1, EWS-FLI1 expression: high (no doxycycline)
[2] = 0.25 µM, library screen: screen1, EWS-FLI1 expression: low (doxycycline-induced shRNA knockdown)
[3] = 2.5 µM, library screen: screen1, EWS-FLI1 expression: high (no doxycycline)
[4] = 2.5 µM, library screen: screen1, EWS-FLI1 expression: low (doxycycline-induced shRNA knockdown)
[5] = 0.103 µM, library screen: screen3, EWS-FLI1 expression: high (no doxycycline)
[6] = 0.103 µM, library screen: screen3, EWS-FLI1 expression: low (doxycycline-induced shRNA knockdown)
[7] = 0.308 µM, library screen: screen3, EWS-FLI1 expression: high (no doxycycline)
[8] = 0.308 µM, library screen: screen3, EWS-FLI1 expression: low (doxycycline-induced shRNA knockdown)
[9] = 0.926 µM, library screen: screen3, EWS-FLI1 expression: high (no doxycycline)
[10] = 0.926 µM, library screen: screen3, EWS-FLI1 expression: low (doxycycline-induced shRNA knockdown)
[11] = 2.8 µM, library screen: screen3, EWS-FLI1 expression: high (no doxycycline)
[12] = 2.8 µM, library screen: screen3, EWS-FLI1 expression: low (doxycycline-induced shRNA knockdown)
[13] = 8.3 µM, library screen: screen3, EWS-FLI1 expression: high (no doxycycline)
[14] = 8.3 µM, library screen: screen3, EWS-FLI1 expression: low (doxycycline-induced shRNA knockdown)
[15] = 25 µM, library screen: screen3, EWS-FLI1 expression: high (no doxycycline)
[16] = 25 µM, library screen: screen3, EWS-FLI1 expression: low (doxycycline-induced shRNA knockdown)
[17] = 0.25 µM, library screen: screen2, EWS-FLI1 expression: high (no doxycycline)
[18] = 0.25 µM, library screen: screen2, EWS-FLI1 expression: low (doxycycline-induced shRNA knockdown)
[19] = 2.5 µM, library screen: screen2, EWS-FLI1 expression: high (no doxycycline)
[20] = 2.5 µM, library screen: screen2, EWS-FLI1 expression: low (doxycycline-induced shRNA knockdown)

Measured: cell viability (log2)

CC1(C)CC[C@]2(C)CC[C@]3(C)C(=CC[C@@H]4[C@@]5(C)CC[C@H](O)C(C)(C)[C@@H]5CC[C@]43C)[C@@H]2C1
inactive: [1] 0.0903 | [2] 0.0065 | [3] 0.1 | [4] 0.118

COC1=C[C@@H](C)[C@@H]2C[C@H]3OC(=O)C[C@H]4C(C)=C(OC)C(=O)[C@H]([C@@]2(C)C1=O)[C@@]34C
inactive: [1] 0.0742 | [2] 0.006 | [3] 0.146 | [4] 0.0264

Cc1ccc(C(=O)Nc2ccc(CN3CCN(C)CC3)c(C(F)(F)F)c2)cc1C#Cc1cnc2cccnn12
0.218: [10]
active: [9] -0.202 | [11] -0.252 | [13] -0.655 | [14] -0.442 | [15] -1.59 | [16] -1.35
inactive: [5] -0.0141 | [6] 0.111 | [7] -0.0138 | [8] 0.169 | [12] 0.093

CC(C)c1c(O)ccc2c1CCC1[C@@](C)(C(=O)O)CCC[C@]21C (stereo partly drawn)
inactive: [1] 0.0397 | [2] 0.152 | [3] 0.0988 | [4] 0.234

C=C(C)/C=C1/C=CC(=O)C(C)=C1
inactive: [1] 0.0888 | [2] 0.0664 | [3] 0.0231 | [4] 0.158

CCCCOc1ccc(CC(=O)NO)cc1
inactive: [1] 0.0397 | [2] 0.0519 | [3] 0.124 | [4] 0.116

CCCSc1ccc2nc(NC(=O)OC)[nH]c2c1
inactive: 0.025 µM, library screen: screen2, EWS-FLI1 expression: high (no doxycycline) 0.0864 | 0.025 µM, library screen: screen2, EWS-FLI1 expression: low (doxycycline-induced shRNA knockdown) 0.0115 | [5] 0.197 | [6] -0.0327 | [2] -0.0499 | [17] 0.0348 | [18] 0.051 | [7] 0.0506 | [8] 0.123 | [9] 0.0609 | [10] 0.0788 | [19] 0.158 | [20] 0.0631 | [12] 0.00738
active: [1] -0.206 | [3] -1.99 | [4] -1.04 | [11] -0.524 | [13] -1.81 | [14] -0.886 | 25 µM, library screen: screen2, EWS-FLI1 expression: high (no doxycycline) -1.74 | 25 µM, library screen: screen2, EWS-FLI1 expression: low (doxycycline-induced shRNA knockdown) -0.157 | [15] -2.99 | [16] -1.16

CCCOc1ccc2nc(NC(=O)OC)[nH]c2c1
active: [3] -0.659
inactive: [1] 0.0532 | [2] 0.106 | [4] -0.0137

O=c1cccc2c([C@H]3Oc4cc(O)cc(O)c4C[C@H]3O)cc(O)c(O)c2c1O
inactive: [1] 0.06 | [2] 0.00163 | [3] 0.108 | [4] 0.0999

N#C/C(=C\c1cc(Cl)cc(Cl)c1)c1cccnc1
inactive: 0.025 µM, library screen: screen1, EWS-FLI1 expression: high (no doxycycline) 0.0512 | 0.025 µM, library screen: screen1, EWS-FLI1 expression: low (doxycycline-induced shRNA knockdown) 0.0254 | [1] 0.126 | [2] 0.0849 | [3] 0.0839 | [4] 0.0837 | 25 µM, library screen: screen1, EWS-FLI1 expression: high (no doxycycline) -0.0133 | 25 µM, library screen: screen1, EWS-FLI1 expression: low (doxycycline-induced shRNA knockdown) 0.21

CC(C)c1ccc2c(c1)CC[C@@]1(C)[C@](C)(C(N)=O)CCC[C@]21C
inactive: [1] 0.0259 | [2] 0.0473 | [3] 0.108 | [4] 0.0563

CC(=O)O[C@H]1CC[C@@]2(C)C(CC[C@]3(C)C2CC=C2C4CC(C)(C)CC[C@]4(C)CCC23C)C1(C)C (stereo partly drawn)
inactive: [1] 0.05 | [2] 0.112 | [3] 0.0854 | [4] 0.111

COc1ccc(OC)c(CN2CCN(Cc3ccccc3OC)CC2)c1
inactive: [1] 0.101 | [2] 0.0584 | [3] 0.0952 | [4] 0.0149

COc1ccc(OC)c(CN2CCN(Cc3cc(OC)c(OC)cc3OC)CC2)c1
active: [1] -0.103
inactive: [2] 0.113 | [3] 0.0261 | [4] -0.0111

COc1ccc(OC)c(CN2CCN(Cc3ccc(OC)c(OC)c3)CC2)c1
inactive: [1] 0.114 | [2] 0.0365 | [3] 0.174 | [4] 0.0479

COc1ccc(CN2CCN(Cc3ccc(OC)c(OC)c3OC)CC2)c(OC)c1
inactive: [1] 0.0664 | [2] 0.0443 | [3] 0.0638 | [4] 0.0995

O=C(N[C@@H](Cc1ccccc1)C(=O)CCl)OCc1ccccc1
active: [19] -0.218
inactive: [17] 0.163 | [18] 0.156 | [20] 0.0216

CC(C)[C@H](NC(=O)OCc1ccccc1)C(=O)N[C@H](C=O)Cc1ccccc1
inactive: [17] 0.0586 | [18] 0.0917 | [19] 0.108 | [20] 0.155

Cc1ccc(S(=O)(=O)N[C@@H](Cc2ccccc2)C(=O)CCl)cc1
inactive: [17] 0.00163 | [18] 0.0223 | [19] 0.0887 | [20] 0.111

C[N+]1(C)[C@@H]2CC(OC(=O)C(O)(c3cccs3)c3cccs3)C[C@H]1[C@@H]1O[C@@H]12 (stereo partly drawn)
inactive: [5] -0.0419 | [6] -0.0363 | [7] -0.000855 | [8] 0.0413 | [9] 0.0247 | [10] 0.0262 | [11] 0.0531 | [12] 0.0434 | [13] 0.0573 | [14] 0.11 | [15] 0.0805 | [16] 0.115

Cc1occc(=O)c1C=CO
inactive: [1] 0.064 | [2] 0.0191 | [3] 0.188 | [4] 0.0363

CC1(C)S[C@@H]2[C@H](NC(=O)C(C(=O)O)c3ccccc3)C(=O)N2[C@H]1C(=O)O (stereo partly drawn)
inactive: [1] 0.137 | [2] 0.0878 | [3] 0.243 | [4] 0.131

CC1(C)S[C@@H]2[C@H](NC(=O)[C@H](N)c3ccccc3)C(=O)N2[C@H]1C(=O)O
inactive: [1] 0.0882 | [2] 0.14 | [3] 0.142 | [4] 0.206

CC1(C)S[C@@H]2[C@H](NC(=O)[C@H](N)c3ccc(O)cc3)C(=O)N2[C@H]1C(=O)O
active: [15] -0.676
inactive: [5] 0.0884 | [6] 0.104 | [1] 0.0883 | [2] 0.0656 | [7] -0.0334 | [8] 0.0742 | [9] 0.0733 | [10] 0.103 | [3] 0.14 | [4] 0.178 | [11] -0.017 | [12] 0.0291 | [13] 0.0293 | [14] 0.106 | [16] -0.0237
